# Active and inactive are the calls of the source.
# Legend:
# [1] = optical density shifts of acrAB sulA E. coli – strain DRC41, OD650, 48 h, E. coli filamentation inducer project, primary screen (AID 1152); settings: higher = more signal, called active from +8 up or from −8 down;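 further: E. coli MC1000 strain DRC41 lacking acrAB efflux pump and sulA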
# [2] = probe aLefty1 binding on compound microarray – biochemical, small-molecule microarray, 635/667 nm fluorescence, primary screen (AID 1153); settings: higher = more signal;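 further: score merges spot fluorescence with signal-to-noise ratio from the scanned slide images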
# [3] = plasmodial surface anion channel blockers, osmotic lysis – cell-based, P. falciparum Indochina, OD700, 1 h, primary screen (AID 1154); settings: P. falciparum Indochina infected RBC osmotic lysis, higher = more signal, called active from +8 up or from −8 down
# [4] = plasmodial surface anion channel blockers, osmotic lysis – cell-based, P. falciparum Indochina, OD700, 2 h, primary screen (AID 1155);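 further: lysis reports solute entry through the parasite surface anion channel PSAC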; settings: P. falciparum Indochina infected erythrocytes, higher = more signal, called active from +8 up or from −8 down
# [5] = changes in parasitized red cell lysis, either direction – P. falciparum Indochina, OD700, 3 h, PSAC antagonist project, primary screen (AID 1156); settings: P. falciparum-infected erythrocytes, osmotic lysis, higher = more signal, called active from +8 up or from −8 down
# [6] = plasmodial surface anion channel blockers, osmotic lysis – cell-based, P. falciparum Indochina, OD700, 18 h, primary screen (AID 1157); settings: P. falciparum Indochina infected erythrocytes, osmotic lysis OD700, 18 h; higher = more signal, called active from +8 up or from −8 down
# [7] = S6 kinase pathway phospho-S6 level changes – cell-based, A549, cytoblot, luminescence, serum-stimulated, primary screen (AID 1158); settings: 5 h, higher = more signal;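 further: serum-stimulated A549 lung adenocarcinoma cells; signal is phosphorylated S6 detected by cytoblot immunostaining with HRP secondary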
# [8] = biological target: NADPH oxidase 2 (Homo sapiens) (UniProt P04839); assay: compounds shifting NOX2 Amplex Red fluorescence – cell-based, HEK293-NOX2, PMA-stimulated, NOX inhibitor project, primary screen (AID 1159); settings: 45 min, higher = more signal, called active from +8 up or from −8 down; further: test concentration not given here
# NADPH oxidase 2 (Homo sapiens), sequence (P04839 whole entry, looked up): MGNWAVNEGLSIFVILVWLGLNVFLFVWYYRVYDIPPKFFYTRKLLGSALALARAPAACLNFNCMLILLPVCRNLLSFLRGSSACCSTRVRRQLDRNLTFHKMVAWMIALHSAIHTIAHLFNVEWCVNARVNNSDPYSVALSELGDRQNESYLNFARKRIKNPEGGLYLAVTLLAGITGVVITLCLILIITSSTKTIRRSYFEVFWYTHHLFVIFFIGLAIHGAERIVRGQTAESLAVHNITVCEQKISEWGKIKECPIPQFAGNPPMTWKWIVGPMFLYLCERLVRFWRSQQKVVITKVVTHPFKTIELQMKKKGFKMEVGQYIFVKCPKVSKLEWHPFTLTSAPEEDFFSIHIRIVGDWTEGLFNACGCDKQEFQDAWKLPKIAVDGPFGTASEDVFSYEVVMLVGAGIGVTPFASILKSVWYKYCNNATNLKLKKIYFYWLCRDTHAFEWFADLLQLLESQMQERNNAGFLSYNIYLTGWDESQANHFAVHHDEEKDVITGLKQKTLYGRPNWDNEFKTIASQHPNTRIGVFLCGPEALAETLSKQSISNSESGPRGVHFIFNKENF
# [9] = biological target: NADPH oxidase 4 (Homo sapiens) (UniProt Q9NPH5); assay: compounds shifting NOX4 Amplex Red fluorescence – cell-based, HEK293-NOX4, tetracycline-induced, NOX inhibitor project, primary screen (AID 1160); settings: HEK293-NOX4, Amplex Red H2O2 fluorescence, 45 min; higher = more signal, called active from +8 up or from −8 down
# NADPH oxidase 4 (Homo sapiens), sequence (Q9NPH5 whole entry, looked up): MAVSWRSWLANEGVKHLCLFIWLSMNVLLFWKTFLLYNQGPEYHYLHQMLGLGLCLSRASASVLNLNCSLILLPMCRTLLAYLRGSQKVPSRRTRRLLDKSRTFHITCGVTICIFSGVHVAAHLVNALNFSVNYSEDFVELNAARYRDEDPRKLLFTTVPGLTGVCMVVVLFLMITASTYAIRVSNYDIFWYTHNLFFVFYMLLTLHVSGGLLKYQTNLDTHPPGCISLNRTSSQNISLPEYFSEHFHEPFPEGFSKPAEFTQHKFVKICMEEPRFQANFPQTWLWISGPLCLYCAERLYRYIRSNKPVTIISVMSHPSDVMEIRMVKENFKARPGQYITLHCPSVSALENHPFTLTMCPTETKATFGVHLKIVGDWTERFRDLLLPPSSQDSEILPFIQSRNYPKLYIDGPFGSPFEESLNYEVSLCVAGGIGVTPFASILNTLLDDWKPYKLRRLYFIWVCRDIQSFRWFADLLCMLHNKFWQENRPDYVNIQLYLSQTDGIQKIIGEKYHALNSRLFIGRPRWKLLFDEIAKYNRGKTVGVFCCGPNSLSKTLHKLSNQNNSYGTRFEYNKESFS
# [10] = biological target: NADPH oxidase 5 (Homo sapiens) (UniProt Q96PH1); assay: compounds shifting NOX5 Amplex Red fluorescence – cell-based, HEK293-NOX5, NOX inhibitor project, primary screen (AID 1161); settings: HEK293-NOX5, ionomycin, 45 min, higher = more signal
# NADPH oxidase 5 (Homo sapiens), sequence (Q96PH1 whole entry, looked up): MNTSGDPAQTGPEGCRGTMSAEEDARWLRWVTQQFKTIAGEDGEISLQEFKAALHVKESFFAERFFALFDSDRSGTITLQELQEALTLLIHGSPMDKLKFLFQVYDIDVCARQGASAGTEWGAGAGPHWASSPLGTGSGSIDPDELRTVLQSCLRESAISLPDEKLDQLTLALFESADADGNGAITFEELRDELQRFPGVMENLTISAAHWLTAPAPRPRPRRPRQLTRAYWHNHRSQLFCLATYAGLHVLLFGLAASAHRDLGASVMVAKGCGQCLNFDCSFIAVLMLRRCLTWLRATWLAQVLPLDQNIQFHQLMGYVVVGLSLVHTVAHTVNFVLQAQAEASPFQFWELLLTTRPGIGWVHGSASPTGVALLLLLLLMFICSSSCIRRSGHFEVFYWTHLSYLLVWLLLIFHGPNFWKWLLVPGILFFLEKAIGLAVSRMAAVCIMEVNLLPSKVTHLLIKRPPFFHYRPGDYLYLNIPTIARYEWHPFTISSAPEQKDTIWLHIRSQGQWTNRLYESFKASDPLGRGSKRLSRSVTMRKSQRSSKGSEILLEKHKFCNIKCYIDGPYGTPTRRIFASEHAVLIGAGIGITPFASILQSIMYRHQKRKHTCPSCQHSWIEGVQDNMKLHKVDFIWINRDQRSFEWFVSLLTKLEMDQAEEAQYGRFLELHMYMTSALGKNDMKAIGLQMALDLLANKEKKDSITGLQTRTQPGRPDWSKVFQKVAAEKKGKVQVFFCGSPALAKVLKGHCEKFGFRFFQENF
# [11] = compound effects on lung adenocarcinoma cell viability – A549, calcein-AM fluorescence, 48 h, basal, profiling panel (AID 1162); settings: higher = more signal; further: test concentration not given here
# [12] = compound effects on differentiated 3T3-L1 adipocyte viability – cell-based, 3T3-L1 adipocytes, calcein-AM fluorescence, 48 h, basal, profiling panel (AID 1163); settings: 3T3-L1 adipocytes viability, higher = more signal; further: test concentration not given here
# [13] = compound effects on hepatocellular carcinoma cell viability – HepG2, calcein-AM fluorescence, 48 h, basal, profiling panel (AID 1164); settings: higher = more signal; further: test concentration not given here
# [14] = compound effects on multiple myeloma cell viability – MM1S, calcein-AM fluorescence, 48 h, basal, profiling panel (AID 1165); settings: higher = more signal;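 further: viability of MM1S multiple myeloma cells under basal unstimulated conditions; test concentration not given here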
# [15] = calcein-AM signal in unstimulated myeloma cells – cell-based, calcein-AM fluorescence, 48 h, PK04 Diversity Set, profiling panel (AID 1166); settings: RPMI8226 myeloma viability, higher = more signal;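 further: cells grown under basal conditions without added stimulus; test concentration not given here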
# [16] = JC-1 mitochondrial signal, unstimulated HepG2 cells – cell-based, JC-1 fluorescence, 24 h, 100 nL compound, profiling panel (AID 1167); settings: HepG2 mitochondrial potential, higher = more signal; further: test concentration not given here
# [17] = JC-1 mitochondrial signal, unstimulated adipocytes – cell-based, JC-1 fluorescence, 3T3-L1 adipocytes, 24 h, 100 nL compound, profiling panel (AID 1168); settings: JC-1 mitochondrial fluorescence, higher = more signal, called active from +8 up or from −8 down; further: test concentration not given here
# [18] = JC-1 mitochondrial signal, unstimulated myeloma cells – cell-based, JC-1 fluorescence, RPMI8226, 24 h, 100 nL compound, profiling panel (AID 1169); settings: JC-1 mitochondrial potential fluorescence, higher = more signal; further: test concentration not given here
# [19] = JC-1 mitochondrial signal, unstimulated MM1S myeloma – cell-based, JC-1 fluorescence, 24 h, 100 nL compound, profiling panel (AID 1170); settings: MM1S mitochondrial potential, higher = more signal; further: test concentration not given here
# [20] = resazurin metabolic signal in A549 cells – cell-based, resazurin fluorescence, 24 h, PK04 Diversity Set, profiling panel (AID 1171); settings: A549 viability, higher = more signal, called active from +8 up or from −8 down; further: test concentration not given here
Structure (SMILES),z-score [1],composite z-score [2],z-score [3],z-score [4],z-score [5],z-score [6],z-score [7],z-score [8],z-score [9],z-score [10],z-score [11],z-score [12],z-score [13],z-score [14],z-score [15],z-score [16],z-score [17],z-score [18],z-score [19],z-score [20]
CC(C)N1C(=O)C[C@@](C(=O)NCc2ccccc2)(c2ccc([N+](=O)[O-])cc2)[C@H]1c1ccc(CO)cc1,1.05 (inactive),-0.409,1.58 (inactive),-0.273 (inactive),1.03 (inactive),0.449 (inactive),-0.081,-0.85 (inactive),-0.235 (inactive),-1.72,-0.508,-0.749,-0.113,-0.0234,-0.0746,0.924,1.08 (inactive),-0.744,0.301,0.0885 (inactive)
CN1C(=O)C2C(C1=O)C1C=C(CCCO)C2C(c2cccs2)N1C (stereo not given),0.325 (inactive),-0.274,1.52 (inactive),0.326 (inactive),1.31 (inactive),0.181 (inactive),-0.519,0.108 (inactive),0.378 (inactive),1.22,0.0141,-0.388,0.174,1.59,0.664,0.699,0.617 (inactive),0.257,-0.852,-0.396 (inactive)
COc1ccc([Si](C)(C)[C@H]2[C@H](CCn3cc(CCO)nn3)O[C@@]3(C(=O)N(Cc4ccc(N5CCOC5=O)cc4)c4ccccc43)[C@@H]2C)cc1,0.176 (inactive),0.308,33.4 (active),34.8 (active),2.62 (inactive),6.01 (inactive),0.711,-0.564 (inactive),2.16 (inactive),-0.419,0.252,0.469,0.161,-3.07,-2.73,0.484,0.854 (inactive),-0.911,-1.33,-1.75 (inactive)
COC(=O)[C@@]1(Cc2ccc(F)cc2)[C@H]2c3cc(C(=O)N4CCCC4)n(Cc4cccc5ccccc45)c3C[C@H]2CN1C(=O)c1ccccc1,-2.25 (inactive),0.342,3.9 (inactive),1.03 (inactive),1.22 (inactive),0.863 (inactive),-0.875,0.836 (inactive),-0.021 (inactive),-0.666,-0.805,0.42,0.0082,-1.03,-1.07,3.8,-1.48 (inactive),0.127,-0.779,0.785 (inactive)
O=C1C2C=CC(C(O)c3ccc(F)cc3)N(Nc3ccccc3)C2C(=O)N1c1ccccc1 (stereo not given),-0.789 (inactive),0.374,10.2 (active),2.02 (inactive),0.0089 (inactive),1.24 (inactive),-0.931,-1.77 (inactive),-3.42 (inactive),-1.96,0.257,-1.66,-0.114,0.561,-0.149,-1.58,-0.0708 (inactive),-0.0118,-1.01,-0.111 (inactive)
CCCN1C(=O)[C@@]2(CCC(=O)OC(C)(C)C)N=C(c3ccc(OCCCO)cc3)O[C@H]2c2ccccc21,0.42 (inactive),-0.358,35.9 (active),37.4 (active),3.51 (inactive),9.08 (active),0.237,-2.74 (inactive),-0.665 (inactive),-1.96,-1.32,1.24,-2.09,-3.47,-4.43,0.6,2.43 (inactive),-1.26,-0.421,-0.778 (inactive)
CC(C)CNC(=O)[C@@H]1c2ccccc2C(=O)N(Cc2cc(C(F)(F)F)cc(C(F)(F)F)c2)[C@H]1c1ccc(CO)cc1,0.808 (inactive),0.197,1.52 (inactive),0.0238 (inactive),0.173 (inactive),0.379 (inactive),0.578,0.753 (inactive),-0.815 (inactive),0.86,0.099,0.628,-0.155,0.37,-0.754,0.363,-0.861 (inactive),0.428,1.25,-0.0372 (inactive)
Cc1ccc(S[C@]2(C(=O)NCC(C)C)CC(=O)N(Cc3ccccc3)[C@@H]2c2ccc(CO)cc2I)cc1,-0.668 (inactive),0.0597,10.6 (active),1.16 (inactive),0.448 (inactive),0.598 (inactive),-0.36,1.09 (inactive),-2.23 (inactive),0.489,0.715,0.752,0.38,-2.1,-2.73,-0.329,-1.23 (inactive),-0.813,-0.528,0.999 (inactive)
C=CC[C@@H](OC(=O)Nc1ccc(OC)cc1)c1ccc(O)c2ccccc12,0.122 (inactive),-0.0615,3.63 (inactive),0.661 (inactive),-0.335 (inactive),0.279 (inactive),0.229,-6.06 (inactive),-1.69 (inactive),-0.308,-0.28,0.316,-2,-2.96,-4.3,-3.28,-1.55 (inactive),-0.992,-2.18,-0.67 (inactive)

# Reference: PubChem BioAssay
